Assay results from PubChem BioAssay (NCATS).
Calls of active or inactive are those of the source. The call rests on the fitted dose curve; in most records, active means well fitted curve in the direction sought with a large enough effect; inconclusive means small, poorly fitted or top-dose-only effect, or another doubt; inactive means no such curve, though single readings can be large or run the other way.

Each compound was assayed against Alpha-galactosidase (Coffea arabica) (UniProt Q42656) (assay: Counterscreen for Glucocerebrosidase Inhibitors: qHTS Assay for Coffee Bean alpha-Galactosidase at pH 4.5 (AID 957)). Details: purified coffee bean alpha-galactosidase, fluorogenic substrate; series mostly up to 76.9 µM.
How it was run: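 Green coffee bean enzyme (2 nM final) was incubated with compounds (0.7 nM to 77 uM) and 4-methylumbelliferyl alpha-D-galactopyranoside (80 uM final) in 50 mM citric acid, 0.005% Tween-20, pH 4.5, 20 min at room temperature; AC50 from Hill fits.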

Alpha-galactosidase (Coffea arabica), sequence (Q42656 whole entry, looked up): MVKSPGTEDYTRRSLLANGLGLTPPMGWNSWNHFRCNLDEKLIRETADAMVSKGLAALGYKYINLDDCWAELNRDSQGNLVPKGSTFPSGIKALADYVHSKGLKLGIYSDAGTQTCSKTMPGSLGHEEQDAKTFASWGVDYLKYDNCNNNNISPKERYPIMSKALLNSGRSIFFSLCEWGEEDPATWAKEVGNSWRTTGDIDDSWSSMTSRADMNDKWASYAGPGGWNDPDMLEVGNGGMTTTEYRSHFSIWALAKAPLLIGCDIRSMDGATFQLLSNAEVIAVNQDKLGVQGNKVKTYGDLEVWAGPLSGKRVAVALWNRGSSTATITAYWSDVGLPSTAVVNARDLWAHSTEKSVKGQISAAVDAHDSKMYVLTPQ

| Structure (SMILES) | outcome |
| --- | --- |
| CN1CCN(CC(=O)N2c3ccccc3C(=O)Nc3cccnc32)CC1 | inactive |
| O=c1[nH]c(=O)n([C@H]2C[C@H](O)[C@@H](CO)O2)cc1Br | inactive |
| CCCCCCCCCCCCCCCC(=O)NCCO | inactive |
| NC(=O)c1cnccn1 | inactive |
| COc1ccc(C2CNC(=O)C2)cc1OC1CCCC1 (stereo not given) | inactive |
| CCO/C([O-])=N/c1c[n+](N2CCOCC2)no1 | inactive |
| Cc1nc2c([nH]1)c(=O)n(C)c(=O)n2Cc1ccco1 | inactive |
| CCN(CC)CCNC(=O)c1cc(S(C)(=O)=O)ccc1OC | inactive |
| O=C1NCC2(CCN(CCc3ccccc3)CC2)O1 | inactive |
| Cn1c(=O)c2[nH]cnc2n(C)c1=O | inactive |
| CC(=O)O[C@H]1C(=O)[C@@]2(C)[C@H]([C@H](OC(=O)c3ccccc3)[C@]3(O)C[C@H](OC(=O)[C@H](O)[C@@H](NC(=O)c4ccccc4)c4ccccc4)C(C)=C1C3(C)C)[C@]1(OC(C)=O)CO[C@@H]1C[C@@H]2O | inactive |
| Nc1ccc(S(=O)(=O)Nc2ccnn2-c2ccccc2)cc1 | inactive |
| CC(C)(C)NC[C@H](O)COc1nsnc1N1CCOCC1 | inactive |
| C1COC(NC(C2CC2)C2CC2)=N1 | inactive |
| CN=C(NC#N)NCCSCc1nc[nH]c1C | inactive |
| CNCCCC12CCC(c3ccccc31)c1ccccc12 | inactive |
| CC(=O)Oc1cc(C(C)C)c(OCCN(C)C)cc1C | inactive |
| CN(C)CCOC(=O)COc1ccc(Cl)cc1 | inactive |
| NCCCCCC(=O)O | inactive |
| CC[N+](CC)(CC)CCOc1cccc(OCC[N+](CC)(CC)CC)c1OCC[N+](CC)(CC)CC | inactive |
| COc1ccc2cc([C@H](C)C(=O)O)ccc2c1 | inactive |
| NC1CCN(c2cccc(Cl)n2)CC1 | inactive |
| CCCCC/C=C\C/C=C\C/C=C\C/C=C\CCCC(=O)NCC(=O)O | inactive |
| C[C@H](CS)C(=O)N1CCC[C@H]1C(=O)O | inactive |
| COc1ccc2[nH]cc(CCNC(C)=O)c2c1 | inactive |
| CN1C(C)(C)CCCC1(C)C | inactive |
| CN1[C@@H]2CC[C@H]1CC(OC(c1ccccc1)c1ccccc1)C2 (stereo not given in full) | inactive |
| Clc1cccc(Cl)c1NC1=NCCN1 | inactive |
| CCN(CC)CCNC(=O)c1ccc(N)cc1 | inactive |
| COc1cc(-c2ccc(=O)[nH]n2)ccc1OC(F)F | inactive |
